Source: PubChem
This is a sample that favours compounds with a hit; in the whole collection about 4.1% have one here.
MEKK2 WT-MEK5: raises or lowers MEK5 binding to wildtype human MEKK2 PB1 domain; Q9Y2U5; binding response (% of control), % at 10 µM; 290,000 compounds, 1.1% hits; AID 1531; bead flow cytometry, Alexa488-MEK5 binding to MEKK2 WT; actives lie on both sides; in the data active = binding response below about 67% or above about 130%
MEKK2 mut-MEK5: signal of MEK5 binding to mutant human MEKK2 PB1 domain | bead flow cytometry, Alexa488-MEK5 binding to MEKK2 mutant | percent response, % at 10 µM | 290,000 compounds, 0.35% hits | AID 1530; in the data active = percent response above about 24%, passing the limit was not always enough
SUMO Mot1 rescue: inhibitors of SUMOylation pathway: yeast Mot1-301 growth rescue. growth rescue, % at 18.8 µM. S. cerevisiae Mot1-301 growth rescue, ATP luminescence, 38.5C; percent above DMSO median, 100 means doubled. 320,000 compounds, 1% hits;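 active = every valid replicate shows activation above 250% relative to neutral control wells; inactive = the rest, any valid replicate at or below 250%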;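 also: OY570 slx delta 5 strain wells were the positive control but not used for scaling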
MEKK3 PB1 HTS: modulators (inhibitors or enhancers) of MEK5 binding to human MEKK3 PB1 domain; Q99759; bead-based flow cytometry, Alexa488-MEK5 binding to MEKK3; actives lie on both sides; 0 = blocked by unlabeled MEK5, 100 = vehicle; binding response (% of control), % at 10 µM; 290,000 compounds, 1.4% hits;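 active = binding response more than 3 SD above or below the average of its plate-row segment, actives on both sides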;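 also: Alexa488 bead fluorescence after subtracting the streptavidin-only scavenger bead signal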
CHT block: inhibits the human high affinity choline transporter. B-score at 10 µM. 310,000 compounds, 0.86% hits. CHT-expressing cells, membrane potential dye, choline response; hits give low values. Q9GZV3;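 active = B-score over 3 SD under the library average, and starting fluorescence ratio not unusually high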;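 also: choline stimulus applied at its EC90 after an EC20 pre-addition; B-score computed on integrated fluorescence ratio after choline addition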
Target sequence (Q9GZV3 whole entry, looked up): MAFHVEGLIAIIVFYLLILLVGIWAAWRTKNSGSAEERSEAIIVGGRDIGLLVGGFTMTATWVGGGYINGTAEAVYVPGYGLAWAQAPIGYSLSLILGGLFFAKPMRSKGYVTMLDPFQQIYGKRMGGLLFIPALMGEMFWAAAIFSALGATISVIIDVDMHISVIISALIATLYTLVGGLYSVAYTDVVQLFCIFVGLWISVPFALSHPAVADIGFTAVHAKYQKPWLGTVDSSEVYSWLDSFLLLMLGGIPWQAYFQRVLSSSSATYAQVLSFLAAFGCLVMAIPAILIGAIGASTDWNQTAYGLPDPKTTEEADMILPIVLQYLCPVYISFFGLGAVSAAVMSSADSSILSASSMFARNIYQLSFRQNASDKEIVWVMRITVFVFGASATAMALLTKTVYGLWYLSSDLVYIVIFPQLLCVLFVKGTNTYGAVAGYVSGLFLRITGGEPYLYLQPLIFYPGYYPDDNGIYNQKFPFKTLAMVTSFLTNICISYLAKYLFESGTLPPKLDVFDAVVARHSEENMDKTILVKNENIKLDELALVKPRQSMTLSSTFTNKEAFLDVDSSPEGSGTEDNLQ
CHT allo act: allosterically activates the human high affinity choline transporter | Q9GZV3 | CHT-expressing cells, membrane potential dye, choline EC20; hits give high values; LV-AA mutant CHT in HEK293 cells | B-score at 10 µM | 310,000 compounds, 0.49% hits | AID 488977;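 active = initial fluorescence not abnormally high and integrated response B-score, plate-corrected, over 3 SD above library mean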
MEKK2wt confirm: raises or lowers MEK5 binding to wildtype human MEKK2, retest; shares compounds with MEKK3 PB1 HTS; bead flow cytometry, Alexa488-MEK5 binding to MEKK2 WT; actives lie on both sides; binding response (% of control), % at 10 µM; 5,900 compounds, 2.4% hits; AID 1892; in the data active = binding response below about 16% or above about 210%; inactive = in between
MEKK2mut confirm: signal of MEK5 binding to mutant human MEKK2, retest; shares compounds with MEKK3 PB1 HTS; bead flow cytometry, Alexa488-MEK5 binding to MEKK2 mutant; percent response, % at 10 µM; 5,900 compounds, 2% hits; AID 1893; in the data active = percent response mostly above about 71%, no sharp cut-off; inactive = mostly below about 38%;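 also: higher means compound restores mutant binding toward wildtype level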
MEKK3-MEK5 inh: confirmation of inhibitors of MEK5 binding to human MEKK3. 5,900 compounds, 1.8% hits. shares compounds with MEKK3 PB1 HTS. AID 1894. bead flow cytometry, Alexa488-MEK5 binding to MEKK3; hits give low values. binding response (% of control), % at 10 µM;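 active = binding response below 72% of control, or above a set upper limit, though filed actives all read lower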;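 also: 100% = DMSO only wells and 0% = binding blocked by excess unlabeled MEK5; lower values mean stronger disruption of MEK5 binding to MEKK3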
* hit, by the source's call; i = inactive; nt = not tested or not shown; [ ] = another dose, or the depositor's remark.

SMILES	MEKK2 WT-MEK5	MEKK2 mut-MEK5	SUMO Mot1 rescue	MEKK3 PB1 HTS	CHT block	CHT allo act	MEKK2wt confirm	MEKK2mut confirm	MEKK3-MEK5 inh
O=C(CN1CCCC1)Nc1cccc(Cl)c1Cl	104.0	4.0	-1.8	100.0	i	i	nt	nt	nt
COc1ccc(CCNc2cc(C)nc3c(-c4ccc(Cl)cc4)cnn23)cc1OC	109.0	0.0	-7.1	136.0*	i	i	101.0	-2.0	104.0
CC(c1nccs1)N(C)c1nc2nonc2nc1N(C)C (stereo not drawn)	97.0	-11.0	1.1	99.0	i	i	nt	nt	nt
O=C(CC(=O)Nc1cc(Cl)ccc1Cl)Nc1cc(Cl)ccc1Cl	109.0	4.0	-7.4	107.0	i	i	nt	nt	nt
OCc1ccccc1OCCCN1CCC(Cc2ccccc2)CC1	194.0*	24.0*	12.8	112.0	i	i	142.0	18.0	102.0
COc1ccccc1OCCNS(=O)(=O)c1ccc2oc3ccccc3c2c1	109.0	3.0	-10.5	138.0*	i	i	104.0	1.0	102.0
C=Cc1c(C)c2cc3[nH]c(cc4nc(cc5nc(cc1[nH]2)C(C)=C5CCC(=O)O)C(CCC(=O)O)=C4C)c(C)c3C=C	60.0*[inhibitor]	-8.0	-21.3	88.0	i	i	69.0	-13.0	98.0
CC[n+]1c(/C=C/Nc2ccccc2)oc2ccc(OC)cc21	102.0	0.0	-2.1	104.0	i	i	nt	nt	nt
CCCCNC(=S)N(C)/N=C/c1ccc(OCC(=O)Nc2ccc(OC)cc2)c(OC)c1	107.0	-1.0	-7.4	142.0*	i	i	108.0	2.0	101.0
O=C(O)CSc1nc(SCc2ccccc2Cl)nc2c1CCCC2	125.0	10.0	-15.8	122.0*	i	i	103.0	0.0	103.0
Cc1ccccc1C(=O)c1cccn1CC(=O)NCCN1CCN(c2cccc(C)c2C)CC1	144.0*	10.0	-1.9	104.0	i	i	133.0	25.0	107.0
CCN(CC#CCC1(O)c2ccccc2-c2ccccc21)CCO	84.0	-13.0	5.3	77.0*[inhibitor]	i	i	95.0	-6.0	98.0
O=C(O)CC/C(=N\Nc1ccc(S(=O)(=O)N2CCCC2)cc1[N+](=O)[O-])c1cccs1	91.0	-2.0	nt	99.0	nt	nt	nt	nt	nt
C#CCNC(=O)C1=C[C@H](c2ccc(Br)cc2)C[C@H](OCc2ccc(CO)cc2)O1	100.0	-2.0	-2.2	93.0	i	i	nt	nt	nt
Nc1cc(N)nc(SCC(=O)Nc2ccc3c(c2)OCO3)n1	95.0	-1.0	-19.1	94.0	i	i	nt	nt	nt
COc1ccc(CN2CCN(CCC(C)C)C(CCO)C2)cc1Cn1cccn1 (stereo not drawn)	93.0	-5.0	-4.1	91.0	i	i	nt	nt	nt
Cc1noc(C)c1COc1cccc(C(=O)NC(C)(C)C)c1	95.0	5.0	10.2	110.0	i	i	nt	nt	nt
O=C(Nc1nn[nH]n1)c1cc(-c2ccc(Cl)c(Cl)c2Cl)nc2ccccc12	139.0*	12.0	-13.3	104.0	i	i	86.0	-9.0	89.0
Cc1oc2ccc(OCc3ccc(Br)cc3)cc2c1C(=O)O	100.0	-5.0	73.8	101.0	i	i	nt	nt	nt
O=C(COC(=O)c1ccccn1)NCc1cccs1	nt	nt	-3.2	nt	i	i	nt	nt	nt
CCOC(=O)C(NC(C)=O)(N1CCOCC1)C(F)(F)F (stereo not drawn)	98.0	-9.0	-7.7	98.0	i	i	nt	nt	nt
CCC(C)(C)NC(=O)CN(Cc1ccc(OC)cc1)C(=O)CCC(=O)Nc1nccs1	98.0	-1.0	2.7	101.0	i	i	nt	nt	nt
O=C(CN1C(=O)NC2(CCc3ccccc32)C1=O)Nc1ccccc1Cl (stereo not drawn)	nt	nt	-8.7	nt	nt	nt	nt	nt	nt
COc1ccc(CNC(=O)c2c(N)n(CCCN3CCOCC3)c3nc4ccccc4nc23)cc1	154.0*	39.0	-16.7	95.0	i	i	149.0	39.0	110.0
O=C(COC(=O)c1ccc2ncsc2c1)Nc1ccccc1Cl	nt	nt	21.8	nt	nt	nt	nt	nt	nt
SMILES	MEKK2 WT-MEK5	MEKK2 mut-MEK5	SUMO Mot1 rescue	MEKK3 PB1 HTS	CHT block	CHT allo act	MEKK2wt confirm	MEKK2mut confirm	MEKK3-MEK5 inh
CC1CC(CCC(=O)NC(=S)Nc2ccc(Cl)cn2)C(=O)O1 (stereo not drawn)	105.0	2.0	-6.2	104.0	i	i	nt	nt	nt
COc1ccccc1NC(=O)c1ccc(NC(=O)COC(=O)C2CCCCC2)cc1	112.0	1.0	-4.5	137.0*	i	i	106.0	-1.0	108.0
CCN(CC)CCNC(=O)C(=O)NCC1OCCN1S(=O)(=O)c1cccs1 (stereo not drawn)	137.0*	20.0	2.8	103.0	i	i	109.0	5.0	101.0
CCSC1=NCCN1S(=O)(=O)c1ccccc1	58.0	-16.0	-23.1	50.0*[inhibitor]	i	i	103.0	-2.0	106.0
Cc1nn2c(-c3cccc(NC(=O)CSc4nc5ccccc5o4)c3)nnc2c2ccccc12	104.0	4.0	0.0	102.0	i	i	nt	nt	nt
Cc1ccc(OCCn2c(=O)cnc3ccccc32)cc1	99.0	3.0	-1.7	104.0	i	i	nt	nt	nt
CCN1CCN(c2cc(C)c3cc(NC(=S)N4CCCC4)ccc3n2)CC1	111.0	6.0	18.7	106.0	i	i	nt	nt	nt
CCOC(=O)c1nnn2c1nc(SCC(C)=O)c1ccccc12	138.0*	32.0	1.6	132.0*	i	i	99.0	-4.0	100.0
COc1nc(N2CCCC2)nc(-n2nnc(C(C)=O)c2C)n1	98.0	-11.0	2.3	97.0	i	i	nt	nt	nt
O=C(C[n+]1cccc(CNC(=O)c2ccc(OC(F)F)cc2)c1)Nc1cc(C(F)(F)F)ccc1Cl	144.0*	25.0	-25.2	101.0	i	i	155.0	18.0	102.0
COc1ccc(-n2cc(CNCc3cnc4ccccn34)c(-c3cccc(F)c3)n2)cc1	170.0*	59.0*	4.9	106.0	i	i	151.0	41.0	116.0
OC1(c2ccc3ccccc3c2)CCN(Cc2ccccc2)C1 (stereo not drawn)	130.0	28.0*	98.7	112.0	i	i	110.0	6.0	103.0
CCN(CC)CCN1C(=O)C(=O)/C(=C(/O)c2cnn(-c3ccccc3)c2C)C1c1cccnc1 (stereo not drawn)	102.0	4.0	3.4	101.0	i	i	nt	nt	nt
Cc1ccc(CC(=O)N2CCN(C(=O)c3ccco3)CC2)cc1	58.0	-14.0	-4.0	49.0*[inhibitor]	i	i	102.0	3.0	103.0
